Common to all, as to conditions: Compound concentration 20.0 uM, Protein concentration 2.0 uM, Result type QC Liability
The target of test [1] is Tyrosine-protein kinase ABL1 (Homo sapiens) (UniProt P00519).
The target of test [2] is Cyclin-dependent kinase 2 (Homo sapiens) (UniProt P24941).
Test [3] addresses Casein kinase I isoform delta (Homo sapiens) (UniProt P48730).
In test [4] the target is Glycogen synthase kinase-3 beta (Homo sapiens) (UniProt P49841).
Test [5] addresses Mitogen-activated protein kinase 1 (Homo sapiens) (UniProt P28482).
For test [6], the target named is T1, Aurora kinase A (Homo sapiens) (UniProt O14965).
T1 sequence (whole entry): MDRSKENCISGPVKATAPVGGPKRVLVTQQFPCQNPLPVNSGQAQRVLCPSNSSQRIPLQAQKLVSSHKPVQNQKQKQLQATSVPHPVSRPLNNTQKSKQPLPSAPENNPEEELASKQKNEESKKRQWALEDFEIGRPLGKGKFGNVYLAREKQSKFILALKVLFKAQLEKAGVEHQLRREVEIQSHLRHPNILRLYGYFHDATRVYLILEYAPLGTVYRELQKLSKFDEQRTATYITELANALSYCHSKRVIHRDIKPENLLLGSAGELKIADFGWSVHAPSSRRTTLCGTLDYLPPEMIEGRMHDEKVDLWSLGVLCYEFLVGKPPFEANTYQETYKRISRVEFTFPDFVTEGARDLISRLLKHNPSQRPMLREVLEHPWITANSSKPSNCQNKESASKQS

The target of test [7] is T2, Transcription intermediary factor 1-alpha (Homo sapiens) (UniProt O15164).
T2 sequence (whole entry): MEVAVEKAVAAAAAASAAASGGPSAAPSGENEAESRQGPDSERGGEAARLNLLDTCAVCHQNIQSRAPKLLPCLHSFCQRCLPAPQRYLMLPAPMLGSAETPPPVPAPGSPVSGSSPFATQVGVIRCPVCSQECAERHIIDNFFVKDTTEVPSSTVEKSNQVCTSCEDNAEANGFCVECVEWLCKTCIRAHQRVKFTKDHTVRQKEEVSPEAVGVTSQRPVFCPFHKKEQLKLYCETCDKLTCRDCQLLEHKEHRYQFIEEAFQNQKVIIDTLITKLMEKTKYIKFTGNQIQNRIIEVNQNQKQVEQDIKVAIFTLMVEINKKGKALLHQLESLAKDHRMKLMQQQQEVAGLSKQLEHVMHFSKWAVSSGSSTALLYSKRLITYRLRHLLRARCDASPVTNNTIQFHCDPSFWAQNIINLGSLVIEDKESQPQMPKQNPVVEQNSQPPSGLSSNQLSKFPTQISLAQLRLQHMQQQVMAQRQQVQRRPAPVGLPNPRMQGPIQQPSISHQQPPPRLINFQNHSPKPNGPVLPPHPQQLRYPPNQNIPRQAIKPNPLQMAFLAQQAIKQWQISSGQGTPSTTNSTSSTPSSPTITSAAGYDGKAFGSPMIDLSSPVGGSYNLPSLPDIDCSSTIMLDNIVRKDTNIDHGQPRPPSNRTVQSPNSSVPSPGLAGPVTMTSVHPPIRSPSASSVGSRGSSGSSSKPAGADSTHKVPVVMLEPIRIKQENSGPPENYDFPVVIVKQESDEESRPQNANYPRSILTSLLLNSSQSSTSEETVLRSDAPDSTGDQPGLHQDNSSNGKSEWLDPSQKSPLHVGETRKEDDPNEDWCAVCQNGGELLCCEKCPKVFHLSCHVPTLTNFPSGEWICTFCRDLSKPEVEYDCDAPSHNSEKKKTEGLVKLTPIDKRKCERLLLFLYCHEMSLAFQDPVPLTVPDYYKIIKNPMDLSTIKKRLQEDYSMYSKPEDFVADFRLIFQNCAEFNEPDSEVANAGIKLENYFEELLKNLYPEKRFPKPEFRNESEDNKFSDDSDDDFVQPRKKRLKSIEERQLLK

Usually ΔTm stands for the change in melting temperature against a reference sample.

Sequence of Casein kinase I isoform delta (Homo sapiens) (P48730 whole entry, looked up, canonical isoform): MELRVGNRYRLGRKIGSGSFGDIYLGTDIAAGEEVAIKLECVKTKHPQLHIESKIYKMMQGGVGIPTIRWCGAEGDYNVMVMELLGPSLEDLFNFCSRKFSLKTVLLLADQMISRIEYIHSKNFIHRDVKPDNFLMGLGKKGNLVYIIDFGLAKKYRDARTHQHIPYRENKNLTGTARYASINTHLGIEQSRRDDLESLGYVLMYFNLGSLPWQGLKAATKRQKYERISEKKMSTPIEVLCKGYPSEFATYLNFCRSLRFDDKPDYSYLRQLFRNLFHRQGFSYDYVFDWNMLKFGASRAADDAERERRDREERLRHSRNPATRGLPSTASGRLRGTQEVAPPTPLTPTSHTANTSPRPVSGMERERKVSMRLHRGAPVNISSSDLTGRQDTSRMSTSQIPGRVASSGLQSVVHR
Sequence of Mitogen-activated protein kinase 1 (Homo sapiens) (P28482 whole entry): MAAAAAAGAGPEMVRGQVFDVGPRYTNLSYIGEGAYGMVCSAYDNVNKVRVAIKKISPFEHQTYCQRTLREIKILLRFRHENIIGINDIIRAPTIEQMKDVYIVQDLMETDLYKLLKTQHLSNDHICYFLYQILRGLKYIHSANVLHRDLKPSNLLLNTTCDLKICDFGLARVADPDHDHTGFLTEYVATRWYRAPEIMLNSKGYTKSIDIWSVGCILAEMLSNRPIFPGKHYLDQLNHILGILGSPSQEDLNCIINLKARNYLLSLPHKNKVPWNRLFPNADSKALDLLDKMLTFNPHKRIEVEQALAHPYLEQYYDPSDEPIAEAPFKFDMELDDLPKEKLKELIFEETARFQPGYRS
Sequence of Glycogen synthase kinase-3 beta (Homo sapiens) (P49841 whole entry, looked up): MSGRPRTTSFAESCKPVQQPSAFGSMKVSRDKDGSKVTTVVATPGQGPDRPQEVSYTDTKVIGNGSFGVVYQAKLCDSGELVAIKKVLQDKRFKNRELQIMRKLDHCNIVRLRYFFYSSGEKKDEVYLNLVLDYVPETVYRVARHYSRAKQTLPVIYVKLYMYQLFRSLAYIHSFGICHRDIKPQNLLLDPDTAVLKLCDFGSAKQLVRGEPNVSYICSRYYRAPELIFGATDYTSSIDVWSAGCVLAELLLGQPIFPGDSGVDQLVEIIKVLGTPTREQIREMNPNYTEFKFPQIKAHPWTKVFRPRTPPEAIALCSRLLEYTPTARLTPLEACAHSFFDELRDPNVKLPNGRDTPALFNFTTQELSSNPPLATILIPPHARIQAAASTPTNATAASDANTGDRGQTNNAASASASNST
Sequence of Tyrosine-protein kinase ABL1 (Homo sapiens) (P00519 whole entry): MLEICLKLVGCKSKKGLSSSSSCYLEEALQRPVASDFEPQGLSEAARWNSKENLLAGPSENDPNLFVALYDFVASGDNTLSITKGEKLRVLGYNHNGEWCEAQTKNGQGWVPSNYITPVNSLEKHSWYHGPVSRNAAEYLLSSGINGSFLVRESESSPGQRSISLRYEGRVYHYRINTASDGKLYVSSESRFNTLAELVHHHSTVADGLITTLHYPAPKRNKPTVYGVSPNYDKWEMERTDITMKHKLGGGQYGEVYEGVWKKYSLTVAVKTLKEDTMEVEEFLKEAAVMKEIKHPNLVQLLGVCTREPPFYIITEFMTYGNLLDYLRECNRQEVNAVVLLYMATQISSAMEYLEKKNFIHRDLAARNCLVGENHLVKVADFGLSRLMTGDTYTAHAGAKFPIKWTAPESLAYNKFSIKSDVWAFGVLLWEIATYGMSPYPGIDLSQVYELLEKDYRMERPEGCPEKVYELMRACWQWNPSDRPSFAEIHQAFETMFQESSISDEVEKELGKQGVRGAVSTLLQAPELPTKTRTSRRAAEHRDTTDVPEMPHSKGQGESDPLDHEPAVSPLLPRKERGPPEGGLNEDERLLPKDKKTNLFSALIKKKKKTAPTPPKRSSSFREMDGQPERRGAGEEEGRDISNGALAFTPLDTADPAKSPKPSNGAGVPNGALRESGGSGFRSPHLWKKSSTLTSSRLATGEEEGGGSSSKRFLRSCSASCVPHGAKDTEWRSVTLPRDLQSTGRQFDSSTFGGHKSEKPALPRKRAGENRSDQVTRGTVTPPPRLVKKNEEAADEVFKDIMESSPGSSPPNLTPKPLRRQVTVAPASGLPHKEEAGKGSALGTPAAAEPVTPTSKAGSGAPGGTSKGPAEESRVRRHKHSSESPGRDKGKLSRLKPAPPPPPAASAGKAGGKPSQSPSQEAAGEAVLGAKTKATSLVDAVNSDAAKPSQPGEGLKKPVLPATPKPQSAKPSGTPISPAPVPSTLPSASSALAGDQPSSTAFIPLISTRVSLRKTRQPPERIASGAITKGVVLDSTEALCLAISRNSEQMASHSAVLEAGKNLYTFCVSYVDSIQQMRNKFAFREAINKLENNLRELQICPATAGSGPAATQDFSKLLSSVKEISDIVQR

As to `Cc1nnc2n1-c1sc(CCC(=O)N3CCOCC3)cc1C(c1ccccc1Cl)=NC2`, the ΔTm in test [1] was 0.15 °C; in test [2] it was 0.99 °C; in test [3], 0.34 °C; in test [4] it was -0.2 °C; in test [5] it was 0.13 °C; in test [6], 0.01 °C. Moreover, the ΔTm in test [7] turned out to be 0.29 °C.

With `CCC(=O)O[C@@H](OP(=O)(CCCCc1ccccc1)CC(=O)N1C[C@H](C2CCCCC2)C[C@H]1C(=O)O)C(C)C` (some centres undefined), the ΔTm in test [1] was 0.01 °C; in test [2], 0.46 °C; in test [3], -0.25 °C; in test [4], -0.61 °C; in test [5], 0.22 °C; in test [6], -1.22 °C. The ΔTm in test [7] is -3.14 °C.

As to `C[C@H](CCC(=O)O)[C@H]1CC[C@H]2[C@@H]3CC[C@@H]4C[C@H](O)CC[C@]4(C)[C@H]3CC[C@]12C`, the ΔTm in test [1] was -0.82 °C; in test [2], -1.65 °C; in test [3], -3.52 °C; in test [4] it was -3.06 °C; in test [5], -0.88 °C; in test [6] it was -4.37 °C. Further, the shift in melting temperature (ΔTm) in test [7] was -5.96 °C.

Regarding `COc1ccc(OC(=O)N(CC(=O)O)Cc2ccc(OCCc3nc(-c4ccccc4)oc3C)cc2)cc1`, the ΔTm in test [1] was 0.16 °C; in test [2] it was -0.27 °C; in test [3], 0.56 °C; in test [4] it was -1.96 °C; in test [5], 0.18 °C; in test [6], -0.93 °C. Besides, the ΔTm in test [7] was -4.78 °C.

As to `O=C(NCCN1CCC2(CC1)C(=O)NCN2c1cccc(F)c1)c1ccc2ccccc2c1`, the ΔTm was -0.28 °C in test [1]; 0.17 °C in test [2]; 0.58 °C in test [3]; -0.14 °C in test [4]; 0.08 °C in test [5]; 0.16 °C in test [6]. In test [7], the ΔTm amounted to 0.18 °C.

Regarding `C[C@@H]1CC[C@@]2(OC1)O[C@H]1[C@@H](O)[C@H]3[C@@H]4CC[C@H]5C[C@@H](O[C@@H]6O[C@H](CO)[C@H](O[C@@H]7O[C@H](CO)C(O)[C@H](O[C@@H]8OC[C@@H](O)[C@H](O)[C@H]8O)[C@H]7O[C@@H]7O[C@H](CO)[C@H](O)[C@H](O[C@@H]8O[C@H](CO)[C@@H](O)[C@H](O)[C@H]8O)[C@H]7O)[C@H](O)[C@H]6O)[C@H](O)C[C@]5(C)[C@H]4CC[C@]3(C)[C@H]1[C@@H]2C` (some centres undefined), the ΔTm in test [1] was 0.2 °C; in test [2], 0.55 °C; in test [3], 0.07 °C; in test [4], -0.93 °C; in test [5], 0.27 °C; in test [6] it was -0.73 °C. Moreover, in test [7], the ΔTm is -3.45 °C.

On to `CCOP(=O)(OCC)C(=Cc1cc(C(C)(C)C)c(O)c(C(C)(C)C)c1)P(=O)(OCC)OCC`, for which the ΔTm in test [1] was -0.09 °C; in test [2], 0.15 °C; in test [3], 0.17 °C; in test [4], -0.29 °C; in test [5], 0.15 °C; in test [6], -1.17 °C. Also, in test [7], the ΔTm was -3.9 °C.

For `Clc1ccccc1C(c1ccccc1)(c1ccccc1)n1cccn1`, the ΔTm in test [1] is 0.43 °C; in test [2] it was 0.09 °C; in test [3] it was -0.01 °C; in test [4] it was -0.43 °C; in test [5], 0.22 °C; in test [6], -0.47 °C. The ΔTm in test [7] is -0.54 °C.

As to `OCC1OC(n2cnc3cc(Cl)c(Cl)cc32)C(O)C1O` (centres undefined), the ΔTm was 0.32 °C in test [1]; 1.91 °C in test [3]; 0.18 °C in test [4]; 0.27 °C in test [5]; 0.42 °C in test [6]; -1.91 °C in test [7].

As for `CCN(CC)CCO[C@H]1CC[C@@]2(C)C(=CC[C@@H]3[C@@H]2CC[C@]2(C)C(=O)CC[C@@H]32)C1`, the ΔTm in test [1] was 0.26 °C; in test [2] it was 0.63 °C; in test [3], -0.08 °C; in test [4], -0.11 °C; in test [5], 0.35 °C; in test [6], -0.37 °C. For the same compound, the ΔTm in test [7] is -0.77 °C.

As to `C[C@@H](CN1CC[C@@]2(C)c3cccc(O)c3C[C@@H]1C2(C)C)OCc1ccccc1`, the ΔTm in test [1] is -0.13 °C; in test [2], 0.59 °C; in test [3] it was 0.25 °C; in test [4], -1.13 °C; in test [5], 0.48 °C; in test [6], 0.13 °C. Moreover, the ΔTm in test [7] stood at 0.17 °C.

As to `CCCn1cc(-c2cc(C3C(=O)N(CC)c4ccc(C(F)(F)F)cc4N(c4ccccc4)C3=O)cc(OC)c2O)cn1` (centres undefined), the ΔTm is -0.36 °C in test [1]; 1.16 °C in test [2]; 0.47 °C in test [3]; -1.32 °C in test [4]; -7.84 °C in test [5]; 0.54 °C in test [6]. Moreover, the shift in melting temperature (ΔTm) in test [7] was found to be 0.28 °C.

As to `C=CC(=O)Nc1ccc2[nH]c(=O)n(C3CCN(Cc4ccc(-c5ccc6c(c5)NC(=O)CO6)cc4)CC3)c2c1`, the shift in melting temperature (ΔTm) in test [1] is 0.74 °C; in test [2] it was -0.1 °C; in test [3], 0.68 °C; in test [4], 3.14 °C; in test [5] it was 0.64 °C; in test [6], 1.01 °C. The ΔTm in test [7] was -2.17 °C.

On to `Cc1cc(Cl)ccc1S(=O)(=O)NC[C@H]1C2CCC(CC2)[C@@H]1/C=C\CCCC(=O)O`, for which the ΔTm was -0.05 °C in test [1]; -0.53 °C in test [2]; -0.27 °C in test [3]; -1.54 °C in test [4]; 0.13 °C in test [5]; -0.34 °C in test [6]. Besides, in test [7], the ΔTm is -0.51 °C.

Turning to `COP(=O)(CCC(N)C(=O)O)Oc1cccc(CC(=O)O)c1` (centres undefined), the ΔTm in test [1] is -0.06 °C; in test [2] it was 0.07 °C; in test [3], 0.36 °C; in test [4] it was -0.02 °C; in test [5], 0.13 °C; in test [6], -0.17 °C. Besides, the ΔTm in test [7] is 0.32 °C.

Consider `CCN1C(=O)C(c2cccc(C(=O)O)c2)C(=O)N(c2ccccc2)c2cc(C(F)(F)F)ccc21` (centres undefined), for which the ΔTm is -0.5 °C in test [1]; -0.13 °C in test [2]; 0.29 °C in test [3]; -1.43 °C in test [4]; 0.17 °C in test [5]; -0.25 °C in test [6]. The ΔTm in test [7] amounted to 0.23 °C.

Turning to `Cc1ccc2c(N)c(C(=O)NC3CCc4cc(N5CC6CCC(C5)N6)ccc4C3)sc2n1` (centres undefined), the ΔTm in test [1] is 0.14 °C; in test [2] it was -0.27 °C; in test [3], 0.27 °C; in test [4], -0.23 °C; in test [5], 0.3 °C; in test [6], -0.05 °C. Besides, the ΔTm in test [7] is -1.89 °C.

For the compound `CC[C@H]1[C@@H](O)[C@@H]2[C@H](CC[C@]3(C)[C@@H]([C@H](C)CCC(=O)O)CC[C@@H]23)[C@@]2(C)CC[C@@H](O)C[C@@H]12`, the shift in melting temperature (ΔTm) in test [1] was -0.12 °C; in test [2] it was -0.27 °C; in test [3] it was 0.56 °C; in test [4], -0.92 °C; in test [5], -0.09 °C; in test [6] it was -1.71 °C. In test [7], the ΔTm was -1.62 °C.

`Cc1nnc2n1-c1sc3c(c1C(c1ccccc1Cl)=NC2)CC(C(=O)N1CCOCC1)C3` (centres undefined): the ΔTm in test [1] was 0.38 °C; in test [2], 1.08 °C; in test [3] it was 0.02 °C; in test [4] it was -0.24 °C; in test [5], 0.25 °C; in test [6], 0.1 °C. Moreover, the ΔTm in test [7] worked out at 0.23 °C.

`C=CC(=O)Nc1cc(-c2nn(C3CCC(N4CCN(C(C)=O)CC4)CC3)c3ncnc(N)c23)ccc1Oc1ccccc1` (centres undefined): the ΔTm in test [1] was 0.84 °C; in test [2], 0.18 °C; in test [3], 0.89 °C; in test [4] it was -1.12 °C; in test [5], 0.34 °C; in test [6], 4.07 °C. For the same compound, the ΔTm in test [7] was -1.68 °C.

Source of the values: ChEMBL document CHEMBL5308504, “Tm Shift (DSF) assay results for EUbOPEN Chemogenomics Library” (2023).
